{"source": "PubChem BioAssay (NCI)", "note": "The panel holds about 83,000 compounds, 20% with a hit somewhere; the sample as a whole holds those more often.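 In brief: 96-well plates, 48 h treatment, single concentration, percent growth endpoint.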 Unmarked numbers belong to inactive results. Active and inactive are the calls of the source. How the source made its calls: active means growth percent below 10; inactive means the rest."}
{"test_system": "MDA-MB-468 breast", "assay": "NCI-60 one-dose screen, 48 h (100 = growth as untreated, 0 = no growth, -100 = all killed)", "conditions": "10 µM unless noted"}
{"smiles": "CCN1C(=O)N(CC)C2Nn3c(s/c(=C4\\C(=O)N(CC(C)C)c5ccccc54)c3=O)=NC21", "note": "(stereo not given)", "growth": "15.8%"}
{"smiles": "c1ccc2[nH]c(-c3ccc(Nc4nc(N5CCCC5)nc5[nH]ncc45)cc3)nc2c1", "growth": "-38.5% (active)"}
{"smiles": "Clc1ccc2c(NCCCNc3nc(-n4ccnc4)nc4ccccc34)ccnc2c1", "growth": "53.3%"}
{"smiles": "Nc1c(C(=O)Nc2ccccc2)sc2nc3c(cc12)CN(CCc1ccccc1)CC3", "growth": "107%"}
{"smiles": "CN(C)C(=O)SC1=C(c2c(Cl)cccc2Cl)C(=O)c2ccccc21", "growth": "-86.5% (active)"}
{"smiles": "Brc1ccc(-c2cc(-c3ccc4c(c3)OCCO4)n[nH]2)s1", "growth": "7.7% (active)"}
{"smiles": "CS(=O)(=O)c1ccc(/C(=N/NC(N)=S)c2ccc(F)cc2)cc1", "growth": "88.2%"}
{"smiles": "O=C(c1ccccc1)N(CCCl)C(=O)N(CCCl)C(=O)c1ccccc1", "growth": "111%"}
{"smiles": "C[C@@H]1OCC2(CCN(c3cnc(C(=O)Nc4cc(F)cc5cccnc45)cn3)CC2)[C@@H]1N", "growth": "1.07% (active)"}
{"smiles": "CCN(CC)CCNc1ccc(C)c2sc3cc(Cl)ccc3c(=O)c12", "growth": "14.4%"}
{"smiles": "C#CC[C@@H]1C[C@]2(C)[C@H]3CC[C@@H]4[C@H]5C(C(=C)C)CC[C@]5(C(=O)NCCCCN)CC[C@@]4(C)[C@]3(C)CC[C@H]2C(C)(C)[C@H]1OC(C)=O", "note": "(stereo not given in full)", "growth": "-53.7% (active)"}
{"smiles": "Nc1nc(I)c2ncn(C3OC(CO)C(O)C3O)c2n1", "note": "(stereo not given)", "growth": "115%"}
{"smiles": "NC(=S)N/N=C/c1ccc(Cl)s1", "growth": "98.8%"}
{"smiles": "O=C(/C=C/c1cccc(B(O)O)c1)c1cccc(B(O)O)c1", "growth": "-84.9% (active)"}
{"smiles": "CNC(=O)c1cc(Oc2ccc3c(c2)sc2nc(-c4ccc(Cl)c(C(F)(F)F)c4)cn23)ccn1", "growth": "5.6% (active)"}
{"smiles": "C=C1C(=O)O[C@H]2[C@H]1CC/C(COC(=O)NCCc1c[nH]c3ccc(Cl)cc13)=C\\CC[C@@]1(C)O[C@@H]21", "growth": "-59% (active)"}
{"smiles": "C#C[C@@]1(O)[C@@H](CO)O[C@@H](n2cc(Cl)c3c(N)ccnc32)[C@@H]1O", "growth": "72.3%"}
{"smiles": "O=C(CC(=O)c1cccc(Cl)c1)c1cccc(Cl)c1", "growth": "41.7%"}
{"smiles": "COc1ccc2nc(NC(=O)Nc3c(F)cccc3F)sc2c1", "growth": "96.1%"}
{"smiles": "COc1ccc(C(=O)n2nc(-c3ccccc3)nc2N)cc1OC", "growth": "68.8%"}
{"smiles": "CC(C)C[C@@H]1N[C@@]2(C(=O)Nc3ccccc32)[C@@H](c2ccc(F)cc2)[C@@H]1C(=O)c1ccc(O)cc1", "growth": "102%"}
{"smiles": "Cc1ccc2[nH]c(=O)cc(-n3nncc3Cn3c4ccccc4c4ccccc43)c2c1", "growth": "94.7%"}
{"smiles": "N#Cc1c2ccccc2nc2ccccc12", "growth": "84.5%"}
{"smiles": "CC1=C(C#N)C(C)(C)C(C#N)=C(C)N1", "growth": "98.6%"}
{"smiles": "O=[N+]([O-])c1ccc(-c2nc(N(CCO)CCO)c3ccccc3n2)o1", "growth": "-73.5% (active)"}
{"smiles": "O=c1ccc2nc(C(F)(F)F)nn(-c3ccccc3)c-2c1", "growth": "-73.5% (active)"}
{"smiles": "CCNC(=O)CCCCC(=O)c1c(C)[nH]c(/C=C2\\N=C(c3ccc[nH]3)C=C2OC)c1C", "growth": "-22.7% (active)"}
{"smiles": "CC(=O)OC(C(=O)c1ccccc1)c1ccccc1", "note": "(stereo not given)", "growth": "109%"}
{"smiles": "O=C(CCC(=O)OC1CCCC1)OC1CCCC1", "growth": "100%"}
{"smiles": "COc1cc(-c2nc3cc(Cl)c(Cl)cc3[nH]2)ccc1OCC(=O)N=Nc1c(O)[nH]c2ccccc12", "growth": "-86.3% (active)"}
{"smiles": "COc1cc2ncnc(Nc3ccc(S(=O)(=O)Nc4nccs4)cc3)c2cc1OCCCN1CCOCC1", "growth": "107%"}
{"smiles": "COc1ccc(NC(=O)c2sc3c(=O)[nH]c(C(F)(F)F)nc3c2C)cc1", "growth": "131%"}
{"smiles": "CCCCCN(CCCCC)C(=O)C(CCC(=O)O)NC(=O)c1ccc(Cl)c(Cl)c1", "note": "(stereo not given)", "growth": "106%"}
{"smiles": "C=CCc1cc(C(C)=O)cc(OC)c1O", "growth": "90.6%"}
{"smiles": "CC1=C(C)C(=O)C(Nc2cccc(C)c2)=C(Br)C1=O", "growth": "-43.1% (active)"}
{"smiles": "CCCCNC(=O)Oc1ccc(/C(=C(/C)Cc2ccc(OC)cc2)c2ccc(OCCN3CCCCCC3)cc2)cc1", "growth": "69.2%"}
{"smiles": "CN(C)CC1CCCCCC(CN(C)C)C1=O", "note": "(stereo not given)", "growth": "15.3%"}
{"smiles": "O=c1cc(-c2ccccc2)nc2sc(-c3c[nH]c4ccc(F)cc34)nn12", "growth": "67.4%"}
{"smiles": "O=C1CNc2cc(Cl)ccc2N1", "growth": "117%"}
{"smiles": "CCOc1cccc(Nc2nc(N)nc3[nH]c4ccc(O)cc4c23)c1", "growth": "8.38% (active)"}
